Hit rate of the full screen: of about 5,500 compounds, about 2,000 (36%) were called active. Inconclusive results (about 18%) are left out. Cut-off read from the data, not from the text of the source: active = normalized growth mostly below about 0.91 (no sharp cut-off); inconclusive = no clear call, values can overlap the other calls; inactive = mostly above about 0.92. Some of the results follow.
Assay: chemical genetic growth profiling, strain panel (AID 1159580);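 note: tested at 20 µM; growth read once vehicle control cultures reached saturation at 30 °C; 1 = growth at the plate median or of vehicle wells; lower values mean less growth of the strain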
Conditions: S. cerevisiae deletion strains, growth OD
[1] = locus YAL040C, strain CLN3, hits give low values
[2] = locus YCL061C, strain MRC1 (second series), hits give low values
[3] = locus YDR363W, strain ESC2, hits give low values
[4] = locus YER002W, strain NOP16, hits give low values
[5] = locus YNL175C, strain NOP13, hits give low values
[6] = locus YNL197C, strain WHI3, hits give low values
[7] = locus YNL224C, strain SQS1, hits give low values
[8] = locus YOR083W, strain WHI5 (second series), hits give low values

Measured: normalized growth

CC(C)C[C@H](N)CSSC[C@@H](N)CC(C)C
inactive: [1] 0.965 | [2] 1.01 | [3] 1 | [4] 1.02 | locus YJR075W, strain HOC1, hits give low values 1 | locus YMR307W, strain GAS1, hits give low values 1.01 | locus YNL128W, strain TEP1, hits give low values 1.01 | [5] 1.01 | [6] 1.01 | [7] 1 | [8] 1.03 | locus YPL241C, strain CIN2, hits give low values 1.01

c1ccc(-c2ccccn2)nc1
inactive: [1] 0.974 | [2] 0.975 | [3] 1.02 | [4] 0.966 | locus YGR078C, strain PAC10, hits give low values 0.977 | locus YMR263W, strain SAP30, hits give low values 1 | locus YNL153C, strain GIM3, hits give low values 0.942 | [5] 0.987 | [6] 0.95 | [7] 0.991 | locus YNL322C, strain KRE1, hits give low values 1.03 | [8] 0.972

c1ccc(-c2nnc(-c3ccccn3)nc2-c2ccccc2)cc1
inactive: locus YBL105C, strain PKC1, hits give low values 0.945 | locus YBR135W, strain CKS1, hits give low values 0.937 | locus YBR136W, strain MEC1, hits give low values 0.904 | locus YBR160W, strain CDC28, hits give low values 0.944 | locus YDL017W, strain CDC7, hits give low values 0.946 | locus YDL028C, strain MPS1, hits give low values 0.896 | locus YDL101C, strain DUN1, hits give low values 0.957 | locus YDL108W, strain KIN28, hits give low values 0.917 | locus YDL214C, strain PRR2, hits give low values 0.814 | locus YDR226W, strain ADK1, hits give low values 0.924 | locus YDR477W, strain SNF1, hits give low values 0.748 | locus YER123W, strain YCK3, hits give low values 0.704 | locus YER133W, strain GLC7, hits give low values 0.783 | locus YFR003C, strain YPI1, hits give low values 0.943 | locus YFR019W, strain FAB1, hits give low values 0.796 | locus YGR040W, strain KSS1, hits give low values 0.748 | locus YGR052W, strain FMP48, hits give low values 0.641 | locus YHR082C, strain KSP1, hits give low values 0.655 | locus YHR205W, strain SCH9, hits give low values 0.689 | locus YIL147C, strain SLN1, hits give low values 0.893 | locus YJL128C, strain PBS2, hits give low values 0.871 | locus YJL157C, strain FAR1, hits give low values 0.74 | locus YJR066W, strain TOR1 (second series), hits give low values 0.663 | locus YJR066W, strain TOR1, hits give low values 0.565 | locus YKL067W, strain YNK1, hits give low values 0.792 | locus YML070W, strain DAK1, hits give low values 0.78 | locus YMR001C, strain CDC5, hits give low values 0.903 | locus YNL006W, strain LST8, hits give low values 0.932 | locus YNL020C, strain ARK1, hits give low values 0.746 | locus YNL161W, strain CBK1, hits give low values 0.938 | locus YNL183C, strain NPR1, hits give low values 0.655 | locus YNL222W, strain SSU72, hits give low values 0.914 | locus YOL136C, strain PFK27, hits give low values 0.861 | locus YOR231W, strain MKK1, hits give low values 0.631 | locus YOR329C, strain SCD5, hits give low values 0.921 | locus YPL031C, strain PHO85, hits give low values 0.774 | locus YPL153C, strain RAD53, hits give low values 0.695 | locus YPL209C, strain IPL1, hits give low values 0.931 | locus YPR025C, strain CCL1, hits give low values 0.927 | locus YPR106W, strain ISR1, hits give low values 0.919 | locus YPR111W, strain DBF20, hits give low values 0.885
active: locus YAR019C, strain CDC15, hits give low values 0.857 | locus YDL132W, strain cdc53, hits give low values 0.856 | locus YDR052C, strain DBF4, hits give low values 0.908 | locus YDR054C, strain cdc34, hits give low values 0.845 | locus YFL009W, strain cdc4, hits give low values 0.812 | locus YFL029C, strain CAK1, hits give low values 0.806 | locus YFR028C, strain CDC14, hits give low values 0.871 | locus YGR092W, strain DBF2, hits give low values 0.473 | locus YHR030C, strain SLT2, hits give low values 0.531 | locus YHR079C, strain IRE1, hits give low values 0.487 | locus YJL095W, strain BCK1, hits give low values 0.47 | locus YJR016C, strain ILV3, hits give low values 0.83 | locus YKL048C, strain ELM1, hits give low values 0.683 | locus YKL101W, strain HSL1, hits give low values 0.716 | locus YKL193C, strain SDS22, hits give low values 0.867 | locus YKL203C, strain TOR2, hits give low values 0.652 | locus YLR113W, strain HOG1, hits give low values 0.581 | locus YLR133W, strain CKI1, hits give low values 0.676 | locus YLR403W, strain SFP1, hits give low values 0.631 | locus YMR205C, strain PFK2 (second series), hits give low values 0.734 | locus YMR277W, strain FCP1, hits give low values 0.871 | locus YNL207W, strain RIO2, hits give low values 0.813 | locus YNL307C, strain MCK1 (second series), hits give low values 0.623 | locus YOL078W, strain AVO1, hits give low values 0.859 | locus YOR061W, strain CKA2, hits give low values 0.662 | locus YOR119C, strain RIO1, hits give low values 0.57 | locus YPL204W, strain HRR25, hits give low values 0.661 | locus YPL256C, strain CLN2, hits give low values 0.545 | strain NNK1, hits give low values 0.814 | strain TSCII, hits give low values 0.842

From PubChem BioAssay AID1159580 (chemical genetic matrix, 2015)
